From PubChem
An excerpt weighted towards active compounds, which were near 2.4% of everything screened.
TMEM16A act = TMEM16A chloride channel activators or potentiators, primary screen, cell-based, HTS. Anoctamin-1 (Mus musculus), Q8BHY3. HEK293 TMEM16A/YFP-H148Q/I152L, iodide quench fluorescence; active compounds read low. B-score at 10 µM. 340,000 tested, 0.3% active;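 active = fluorescence-ratio B-score plate-corrected deviation score at least 3 library SD below zero, with starting fluorescence score within 5 deviations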;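 note: channel opened by trigger with iodide after compound preincubation; score built on the fluorescence ratio of max minus min over baseline; more negative score means more quench and so TMEM16A activation or potentiation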
Cardiac RTF inh = cardiac RTF calcium sensitivity inhibitors, primary screen, biochemical, IANBD-TnC fluorescence, EC70 calcium; Troponin I, cardiac muscle (Homo sapiens) + Troponin T, cardiac muscle (Homo sapiens) + …; IANBD-labeled cardiac RTF, Ca2+ fluorescence; 340,000 tested, 0.12% active; inhibition, % at 7.15 µM;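 active = inhibition above the mean inhibition of all tested compounds plus 3 SD, cut at about 17% in these data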;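 note: assay run at fixed EC70 calcium of 1.6 mM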
CRFR2-BP ag = agonists of CRF-BP/CRF-R2 complex, primary screen, cell-based, HEK293, calcium dye fluorescence, uHTS; CRF-binding protein / CRF receptor 2 complex (human); calcium dye fluorescence (FLIPR); percent of saturating CRF peptide response; activation, % at 13.2 µM; 350,000 tested, 0.46% active; AID 588473, 2011;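 active = activation of at least 50%, plus an integration ratio under a set limit after plate pattern correction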;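 note: plate controls were neutral control wells without compound for no effect and CRF at EC100 for full effect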
CRFBP-R2 block = antagonists of CRF-BP/CRF-R2 complex, primary screen, cell-based, HEK293, calcium dye fluorescence, uHTS; CRF-induced calcium fluorescence; inhibition, % at 11.8 µM; 350,000 tested, 0.59% active; AID 588475, 2011;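 active = inhibition of the ligand-induced calcium signal above about 50% at the single tested concentration, limit read from the data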
ANO1 block = TMEM16A chloride channel inhibitors, primary screen, cell-based, HTS; Anoctamin-1 (Mus musculus), Q8BHY3; HEK293 TMEM16A/YFP iodide influx fluorescence, ionomycin; normalized B-score (activity score, 25-100; higher = stronger inhibition) at 10 µM; 310,000 tested, 1.2% active;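 active = ratio plate-corrected score three or more library SD toward inhibition, starting fluorescence score within five deviations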;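 note: score derived from kinetic fluorescence span divided by baseline fluorescence per well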
cardiac RTF act = cardiac RTF calcium sensitivity activators, primary screen, biochemical, IANBD-TnC fluorescence, EC20 calcium; AID 493008, 2010; activation, % at 7.2 µM; IANBD-labeled TnC RTF fluorescence at EC20 calcium; 0% EC20 calcium, 100% full calcium; 340,000 tested, 0.24% active;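 active = activation above the mean over all tested compounds plus 3 SD, cut at about 30% in these data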;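 note: rise in fluorescence read as greater calcium sensitivity of cardiac thin filaments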
* hit, by the source's call; i = inactive; . = no result shown.

SMILES	TMEM16A act	Cardiac RTF inh	CRFR2-BP ag	CRFBP-R2 block	ANO1 block	cardiac RTF act
CCCCCC(=O)NNC1=NCC(Cc2cccc(Cl)c2)S1 (stereo not drawn)	i	-14	0	-8	i	6
CCOC(=O)C1CCN(c2nc3cc(OC)ccc3cc2C#N)CC1	i	-6	-1	57*	i	-1
CC(=O)Nc1ccc(CC(=O)NCCC(c2ccccc2)c2ccccc2)cc1	i	1	0	3	i	0
COc1cccc(/C=N/n2c(N)c(S(=O)(=O)c3cccs3)c3nc4ccccc4nc32)c1	i	-3	-1	-9	i	2
COCCNC(=O)/C(C#N)=C/c1ccc(N2CCOCC2)o1	i	-54	42	-36	i	61*
O=C(CCCNC(=O)c1ccc(Cl)cc1)Nc1ccc(F)c(S(=O)(=O)N2CCOCC2)c1	i	-7	-2	-2	.	2
CCCCCCCNC1=CC(=O)CC(c2ccccc2)C1 (stereo not drawn)	i	2	-3	15	i	5
CC1(C)Cc2c(sc(/N=C/N3CCCC3)c2C#N)C(C)(C)N1	i	-17	10	62*	i	1
Cc1[nH]c2ccccc2c1/C=N/Nc1ccc([N+](=O)[O-])cc1S(=O)(=O)Nc1ccc(Cl)cc1	i	-5	109*	-141	i	8
CC1(c2nnc(-c3ccc(F)cc3)o2)CC(c2ccc([N+](=O)[O-])cc2)=NO1 (stereo not drawn)	i	-3	0	2	i	-11
COc1ccccc1C1CCN(c2cc(O)ccc2[N+](=O)[O-])CC1	i	-5	0	5	100*	-1
CCN1C(=O)/C(=C/C=C2\C=CN(CC)c3ccccc32)SC1=S	i	-4	0	53*	i	4
CCC1CCC2(CC1)NC(CO)(CO)CO2 (stereo not drawn)	i	-16	3	-8	i	5
Fc1ccc(NC(=S)NCCc2ccc(Cl)cc2)cc1	i	-4	1	9	i	-5
CCCC(=O)OCCNc1cc(Sc2nc3ccccc3[nH]2)c2nonc2c1[N+](=O)[O-]	i	5	-3	91*	i	5
CCN1C(=O)[C@H]2[C@@H](c3ccc(Cl)cc3)N3C(=O)CN(CC4CC4)C(=O)[C@@]3(C)[C@H]2C1=O	i	-1	0	-1	i	-3
CCN(Cc1cc(=O)n2ccsc2n1)Cc1nc2ccccc2c(=O)[nH]1	i	2	0	-9	i	-1
CCc1c(C2(O)CCCCC2)[nH]c2cc(C(F)(F)F)ccc12	i	3	1	-41	100*	-2
COc1cc(C#Cc2c(-c3ccccc3)n(C)c3ccccc23)cc(OC)c1	i	-3	-2	51*	i	-2
O=C(C1CCCN(S(=O)(=O)c2cccc3cccnc23)C1)N1CCN(c2ccc(F)cc2)CC1 (stereo not drawn)	i	-1	-1	79*	i	9
CC(C)C(NC(=O)c1ccco1)C(=O)NC1CCCCCC1 (stereo not drawn)	i	-8	0	105*	i	3
O=C1NC[C@H](Cc2ccccc2)N(CC2CCN(CCC34CC5CC(CC(C5)C3)C4)CC2)C1=O	.	1	1	-5	.	-9
COc1ccccc1CN1CC(C(=O)N(C)CCc2nc3ccc(F)cc3[nH]2)CCC1=O (stereo not drawn)	i	-14	0	-4	i	-1
CN(c1ccc(O)cc1)c1nc(-c2cccs2)cs1	i	-8	-5	12	25*	4
CC(C)Cc1ccc(C(C)C(=O)Nc2ccccc2O)cc1 (stereo not drawn)	i	-7	77*	-29	25*	3
SMILES	TMEM16A act	Cardiac RTF inh	CRFR2-BP ag	CRFBP-R2 block	ANO1 block	cardiac RTF act
CCOC(=O)c1sc(NC(=O)c2cc(-c3ccc(C)cc3)nc3ccccc23)c(C#N)c1C	i	1	47	17	i	-4
CS(=O)(=O)c1ccc(C(=O)OCc2nnc(-c3ccccc3)o2)cc1[N+](=O)[O-]	-46*	-21	-4	36	.	3
N#CCSc1ccc(-c2nc3ccccc3[nH]2)cn1	i	-6	1	-5	i	-2
Cc1ccc2c(c1)[nH]c1c(=O)n(Cc3ccco3)cnc12	i	0	84*	-11	i	1
COc1cccc(-n2c(=O)c3cc(OC)c(OC)cc3n(CC(=O)Nc3cc(C)[nH]n3)c2=O)c1	i	3	0	0	i	8
Cc1c(C(=O)c2ccccc2C(=O)O)sc2ccccc12	i	-2	-1	11	i	-1
Cc1occc1C(=O)NNC(=S)Nc1ccccc1C(F)(F)F	i	-13	0	-5	i	1
CCCCc1nc(N2CCN(C(=O)c3ccco3)CC2)c(C#N)c2c1CCCC2	-4.8*	1	2	-11	100*	-5
Cc1cccc(NC(=O)c2sc(NC(=O)COc3ccccc3)c(C#N)c2C)c1C	i	6	7	19	i	0
Clc1ccc(NN(Cc2ccncc2)c2ccc(Cl)cc2)cc1	.	.	51*	17	.	.
CCCCCCCCCCOC(=O)Cn1c(COc2ccc(Cl)cc2)[n+](C)c2ccccc21	i	3	1	-30	i	-4
CCCCC(=O)NC(c1ccc([N+](=O)[O-])cc1)c1c(O)ccc2ccccc12 (stereo not drawn)	i	8	18	32	100*	-6
CCOC(=O)C1=C(COC(=O)COc2ccc(C(=O)CC)cc2)NC(=O)NC1C (stereo not drawn)	i	-4	-1	15	100*	-4
CC(=O)N1CCN(S(=O)(=O)c2cccc(C(=O)Nc3ccccc3N3CCCC3)c2)CC1	i	-3	-2	8	i	-4
CN1/C(=C\C=C2/C(=O)Oc3ccccc3C2=O)C(C)(C)c2ccccc21	.	.	323*	-383	i	.
COc1ccc(C(=O)Nn2c(SCC(=O)NC3CCCCC3)nc3ccccc3c2=O)cc1	i	-1	8	75*	i	6
O=C1C=C(/C=C/C2C=CC=CC2)C[C@@H](c2ccc(Cl)cc2)C1 (stereo partly drawn)	-9.8*	-17	10	-33	.	-4
CCc1ccccc1OCc1nnc(N)s1	i	-3	0	-7	25*	0
CCC(=O)OCCNc1cc(SCCC(=O)OC)c2nonc2c1[N+](=O)[O-]	i	-10	-1	11	i	7
